The whole screen tested about 360,000 compounds, of which about 16,000 (4.4%) were called active. About 9% were inconclusive and are not listed. This excerpt belongs to a sample that is enriched for actives. A number with no mark means an inactive call. Calls come from the whole dose curve; as a rule, active = well fitted inhibition curve with a large enough effect; inconclusive = small, poorly fitted or top-dose-only effect; inactive = no such curve, though single readings can be large or run the other way.
target: Bromodomain adjacent to zinc finger domain protein 2B (Homo sapiens) (UniProt Q9UIF8); experiment: qHTS Assay for Inhibitors of BAZ2B; conditions: AlphaScreen BAZ2B-H3K14Ac peptide displacement; series mostly up to 114 µM; activity change, negative = inhibition: at the top concentration; note: nearly all actives have a fitted effect of over 60% in size
Method in brief: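 AlphaScreen displacement: compounds (up to 110uM) incubated 30 min at room temperature with a preformed 50 nM BAZ2B/50 nM biotinylated H3K14Ac peptide complex in PBS pH 7.4 with Tween-20. Donor and acceptor beads at 10 ug/mL final added, 20 min light-protected before reading.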
% is set by controls: 0 for no effect and ±100 for the full control effect; potency is the fitted concentration of half-maximal effect.

Chain of Bromodomain adjacent to zinc finger domain protein 2B (Homo sapiens) (Q9UIF8 whole entry, looked up, the tested form may be a part): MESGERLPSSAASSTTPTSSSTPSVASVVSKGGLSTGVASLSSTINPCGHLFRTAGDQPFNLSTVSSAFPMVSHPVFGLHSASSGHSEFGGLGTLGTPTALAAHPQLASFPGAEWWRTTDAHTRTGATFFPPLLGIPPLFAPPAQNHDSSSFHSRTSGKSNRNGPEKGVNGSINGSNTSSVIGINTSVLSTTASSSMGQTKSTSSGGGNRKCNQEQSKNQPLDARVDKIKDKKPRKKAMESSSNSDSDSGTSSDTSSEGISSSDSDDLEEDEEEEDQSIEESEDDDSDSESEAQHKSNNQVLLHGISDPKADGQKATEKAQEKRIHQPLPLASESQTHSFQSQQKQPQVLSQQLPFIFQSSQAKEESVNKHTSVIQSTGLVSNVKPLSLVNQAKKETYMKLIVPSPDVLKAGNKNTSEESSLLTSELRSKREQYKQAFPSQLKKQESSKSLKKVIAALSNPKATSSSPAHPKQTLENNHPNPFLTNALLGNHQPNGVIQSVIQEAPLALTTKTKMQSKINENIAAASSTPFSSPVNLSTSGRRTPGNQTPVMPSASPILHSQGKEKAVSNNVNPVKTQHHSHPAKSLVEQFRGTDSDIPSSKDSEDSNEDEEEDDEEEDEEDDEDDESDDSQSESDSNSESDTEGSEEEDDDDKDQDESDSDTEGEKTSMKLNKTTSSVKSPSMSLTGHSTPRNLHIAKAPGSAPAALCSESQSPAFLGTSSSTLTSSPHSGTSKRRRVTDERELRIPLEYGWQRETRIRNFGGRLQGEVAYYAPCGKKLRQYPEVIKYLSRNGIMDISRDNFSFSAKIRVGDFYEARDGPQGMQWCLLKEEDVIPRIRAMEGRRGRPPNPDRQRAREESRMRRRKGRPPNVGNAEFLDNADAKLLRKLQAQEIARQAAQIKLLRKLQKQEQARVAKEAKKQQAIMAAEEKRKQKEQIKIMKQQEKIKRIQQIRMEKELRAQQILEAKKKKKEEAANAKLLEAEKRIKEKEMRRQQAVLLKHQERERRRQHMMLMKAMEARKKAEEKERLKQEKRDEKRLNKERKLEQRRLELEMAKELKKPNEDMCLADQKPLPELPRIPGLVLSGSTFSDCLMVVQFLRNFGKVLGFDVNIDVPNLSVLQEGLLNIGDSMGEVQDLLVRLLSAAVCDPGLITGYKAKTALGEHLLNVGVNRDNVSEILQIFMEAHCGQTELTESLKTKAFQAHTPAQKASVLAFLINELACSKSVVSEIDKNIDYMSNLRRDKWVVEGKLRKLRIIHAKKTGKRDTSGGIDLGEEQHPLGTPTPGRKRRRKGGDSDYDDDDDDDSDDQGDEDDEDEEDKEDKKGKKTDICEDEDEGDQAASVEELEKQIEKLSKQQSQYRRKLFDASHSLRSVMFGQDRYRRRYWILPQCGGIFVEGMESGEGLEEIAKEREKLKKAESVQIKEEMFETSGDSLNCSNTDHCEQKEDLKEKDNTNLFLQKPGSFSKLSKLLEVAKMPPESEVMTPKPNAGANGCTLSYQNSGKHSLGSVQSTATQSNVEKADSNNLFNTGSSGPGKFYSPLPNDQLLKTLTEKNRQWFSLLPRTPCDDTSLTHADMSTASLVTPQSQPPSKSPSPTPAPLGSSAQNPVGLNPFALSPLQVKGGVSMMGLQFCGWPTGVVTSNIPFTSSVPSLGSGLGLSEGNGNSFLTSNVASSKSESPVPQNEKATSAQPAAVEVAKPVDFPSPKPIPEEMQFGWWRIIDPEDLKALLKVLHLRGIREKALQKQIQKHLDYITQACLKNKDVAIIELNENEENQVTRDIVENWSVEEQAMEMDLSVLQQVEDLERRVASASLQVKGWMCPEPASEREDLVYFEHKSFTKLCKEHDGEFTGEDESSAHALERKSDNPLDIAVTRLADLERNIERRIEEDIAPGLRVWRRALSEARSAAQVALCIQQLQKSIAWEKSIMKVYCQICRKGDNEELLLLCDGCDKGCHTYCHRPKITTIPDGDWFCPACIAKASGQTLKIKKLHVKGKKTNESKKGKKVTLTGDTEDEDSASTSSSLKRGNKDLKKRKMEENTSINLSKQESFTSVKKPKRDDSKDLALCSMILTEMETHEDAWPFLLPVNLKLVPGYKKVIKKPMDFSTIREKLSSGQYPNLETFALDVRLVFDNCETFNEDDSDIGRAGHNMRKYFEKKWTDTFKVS

Row | SMILES | activity change, negative = inhibition | Potency
1 | Cc1ccc(NC(=O)CCN2C(=O)c3ccccc3C2=O)cc1C | -0.264% | –
2 | Cc1c(Br)c([N+](=O)[O-])nn1C(C)C(=O)Nc1nccs1 (configuration not stated) | – | 79.4 µM (active)
3 | Nc1ccc(Nc2ccccc2)cc1 | – | 35.5 µM (active)
4 | COc1cccc(CC(=O)Nc2ccc(-c3csc(C)n3)cc2)c1 | -13.6% | –
5 | CCn1nc(C(=O)Nc2ccc(N3CCOCC3)cc2)c2ccccc2c1=O | -3.8% | –
6 | O=C(CSCc1ccc(Cl)cc1)N1CCN(Cc2ccc3c(c2)OCO3)CC1 | -13.9% | –
7 | CNC(=O)C(=O)N/N=C/c1ccccn1 | – | 39.8 µM (active)
8 | COC(=O)[C@H]1[C@H]2C[C@H]3c4[nH]c5ccccc5c4CCN3C[C@@H]2CC[C@@H]1O | 0.163% | –
9 | Cc1ccc(/C=C2\SC(=S)N(CCC(=O)Nc3ccc(O)cc3)C2=O)cc1 | 0.0674% | –
10 | Cc1ccc(NC(=O)Nc2ccccc2)c(Br)c1 | -9.4% | –
11 | CCc1ccccc1NC(=O)N1CCN(C(=O)c2nsc3ccccc23)CC1 | 9.41% | –
12 | COc1ccc(-c2cc(C(=O)N(C)Cc3ccccc3)c3ccccc3n2)cc1 | -2.29% | –
13 | O=C(CN1CCCCCC1)Nc1c(Cl)cc(Cl)cc1Cl | -1.52% | –
14 | OC(c1nnc(-c2ccccc2)o1)c1cccs1 (configuration not stated) | -17.5% | –
15 | COc1ccc2c3c(c(=O)oc2c1OCC(=O)C(C)(C)C)CCCC3 | – | 79.4 µM (active)
16 | O=C(c1cc(C(=O)N2CCN(c3ccc(F)cc3)CC2)cc([N+](=O)[O-])c1)N1CCN(c2ccc(F)cc2)CC1 | -32.9% | –
17 | COCCNC(=O)c1ccc2c(c1)N(Cc1cccc(Cl)c1)C(=O)c1ccccc1S2(=O)=O | 6.11% | –
18 | Cc1ccc(-c2nnc(Nc3ccc(OCC(N)=O)cc3)c3ccccc23)cc1S(=O)(=O)NCC1CCCO1 (configuration not stated) | -14.3% | –
19 | Cc1cc2ccccc2n1CCNC(=O)c1ccc(F)cc1 | -14.6% | –

Row | SMILES | activity change, negative = inhibition | Potency
20 | CCCC(=O)Nc1ccc(NC(=O)c2sc3ccccc3c2Cl)cc1 | -3.87% | –
21 | COCn1c(COc2ccccc2)nc2ccccc21 | 0.462% | –
22 | Cc1sc2nc(CSCC(=O)Nc3c(Cl)cccc3Cl)[nH]c(=O)c2c1C | 9.3% | –
23 | Cc1nc2ccccc2nc1N/N=C/c1ccc(O)cc1O | – | 25.1 µM (active)
24 | COc1ccc(N2C(=O)CSC23C(=O)N(Cc2cccc(F)c2)c2ccccc23)cc1Cl (configuration not stated) | -22.3% | –
25 | Oc1ccc(/C=N/N(Cc2ccccc2)c2ccccc2)cc1 | – | 39.8 µM (active)
26 | O=C(CN1CCN(c2ccc(F)cc2)CC1)Nc1ccccc1 | 6.8% | –
27 | Cc1ccc(NC(=O)c2cc3ccccc3o2)cc1 | -1.9% | –
28 | O=[N+]([O-])c1cc(Cl)cc(/C=N/NC(=S)Nc2cc(S(=O)(=O)N3CCOCC3)ccc2Cl)c1O | – | 1.78 µM (active)
29 | CN(C)CCCn1c(-c2ccc(Cl)cc2)csc1=Nc1ccccc1 | – | 12.6 µM (active)
30 | Cc1ccccc1Nc1scc(-c2ccc(Br)cc2)[n+]1-c1ccccc1C | – | 11.2 µM (active)
31 | N#Cc1ccc(CSc2ncccn2)cc1 | -21.7% | –
32 | Cc1nnc(N/N=C/C2CC=CCC2)[nH]c1=O (configuration not stated) | -7.79% | –
33 | COc1ccc(OCc2n[nH]c(=S)n2N)cc1 | – | 56.2 µM (active)
34 | Cc1nnc(C)n1-c1ccc(C(=O)Nc2cccc(Br)c2)cc1 | 1.73% | –
35 | CC(=O)c1ccc(N2CCN(C3C(=O)c4ccccc4N3C(C)=O)CC2)cc1 (configuration not stated) | -14.1% | –
36 | Cc1c(Cl)cccc1NC(=O)C1CCCN(c2ncnc3onc(C)c23)C1 (configuration not stated) | 8.64% [at 57.1 µM] | –
37 | S=c1[nH]nc(-c2cccs2)n1/N=C/c1cccs1 | -19.5% | –
38 | CCOC(=O)c1cc2c(=O)n3ccccc3nc2n(Cc2ccco2)c1=NC(=O)c1ccc(F)cc1 | 3.83% | –

Row | SMILES | activity change, negative = inhibition | Potency
39 | CCOc1ccccc1CNC(=O)C1CCCN(S(=O)(=O)c2ccc3c(ccn3C)c2)C1 (configuration not stated) | -3.49% | –
40 | C(=N\Nc1ccc2ccccc2n1)/c1ccc2c(c1)OCO2 | – | 50.1 µM (active)
41 | CCOC(=O)Cc1csc(NC(=O)CSc2ccc(Br)cc2)n1 | -1.86% | –
42 | COc1cccc(CNC(=O)CSc2c3c(nc4cc(Cl)ccc24)CCCC3)c1 | 1.25% | –
43 | Cc1ccc(-n2ncc3c(NCCCn4ccnc4)ncnc32)cc1Cl | – | 44.7 µM (active)
44 | OCc1cnc(SCc2ccc(F)cc2)n1Cc1ccc(F)cc1 | 1.23% | –
45 | CCOC(=O)c1[nH]cnc1C(=O)NC1CCCCC1 | – | 50.1 µM (active)
46 | Cc1cccc(N2CCN(C(c3ccccc3)c3nnnn3CC3CCCO3)CC2)c1C (configuration not stated) | -8.12% | –
47 | Cc1cccc(C(=O)N2CCc3c([nH]c4ccccc34)C2CC(C)C)n1 (configuration not stated) | -38.1% | –
48 | CCCCOC(=O)CSc1ncnc2sc3c(c12)CCC(C)C3 (configuration not stated) | 18.9% | –
49 | COCCCn1c(SCC(=O)Nc2ccccc2)nnc1-c1ccncc1 | 2.13% | –
50 | COc1ccc2c(c1)Cc1sc(NC(=O)c3ccccc3Br)nc1-2 | -32.6% | –
51 | COc1ccccc1Nc1nc(N)nc(N)c1S(=O)(=O)c1ccccc1 | -19.9% | –
52 | CC(C)(C)OC(=O)NCCCCCNC(=O)c1nc[nH]c1C(=O)NCc1ccccc1 | -6.92% | –
53 | Cc1c(C)c(C)c2[nH]c(=S)[nH]c2c1C | -9.72% | –
54 | COc1cc(C(=O)N(Cc2ccc(N(C)C)cc2)C2CCS(=O)(=O)C2)cc(OC)c1OC (configuration not stated) | -22.1% | –
55 | COc1ccc(-c2nc(SCC(=O)N3CCCCC3C)n[nH]2)cc1 (configuration not stated) | 2.94% | –
56 | Cc1c(C(=O)NCc2ccccc2Br)oc2ccc3c(c12)C(=O)CC(C)(C)O3 | -5.06% | –
57 | COC(=O)C(NC(C)=O)(Nc1nc2c(s1)CCCC2)C(F)(F)F (configuration not stated) | – | 56.2 µM (active)
